# PP1 inh: counter-screen for PP5 inhibitors: inhibitors of human PP1-alpha. P62136. inhibition, % at 6.7 µM. hit rate 0.9% among 320,000. purified PP1alpha, OMFP fluorescence;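 active means inhibition above the mean inhibition of all tested compounds plus 3 SD, computed separately for each screening campaign, cut at about 15% in these data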
# ATG4B inhibitor: blocks human ATG4B protease cleavage of LC3 substrate; inhibition, % at 8.33 µM; hit rate 0.51% among 340,000; ATG4B cleavage of LC3-PLA2, NBD-HPC fluorescence, 1 h; in the data active means inhibition above about 40%
# Target sequence (Q9Y4P1 whole entry, looked up): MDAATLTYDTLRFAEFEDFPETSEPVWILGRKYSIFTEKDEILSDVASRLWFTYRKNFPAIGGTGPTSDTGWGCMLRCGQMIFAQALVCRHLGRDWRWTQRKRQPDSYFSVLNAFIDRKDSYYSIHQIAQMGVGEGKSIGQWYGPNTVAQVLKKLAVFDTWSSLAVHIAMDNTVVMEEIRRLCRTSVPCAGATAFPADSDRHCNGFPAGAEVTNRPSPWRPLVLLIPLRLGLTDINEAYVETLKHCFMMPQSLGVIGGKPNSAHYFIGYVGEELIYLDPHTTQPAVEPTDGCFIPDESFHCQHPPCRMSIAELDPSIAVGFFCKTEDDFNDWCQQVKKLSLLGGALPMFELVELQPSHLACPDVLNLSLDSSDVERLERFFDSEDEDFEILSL
# PP5 primary: PP5 (human) phosphatase inhibition; P53041; purified PP5c, OMFP substrate fluorescence; inhibition, % at 6.7 µM; hit rate 0.18% among 320,000;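 active means inhibition above the campaign's mean inhibition across all tested compounds plus 3 SD, cut at about 9.5% in these data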;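 further: 0% = DMSO only and 100% = 100 µM cantharidin control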
# H9c2 protect: protects H9c2 cardiomyocytes from peroxide injury. H2O2 injury protection, ATPLite, 2 h. protection from H2O2 cell death, % at 20 µM. hit rate 0.63% among 360,000;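 active means compounds giving at least 50% protection of heart cells from peroxide-induced death in the single-dose screen, raw or plate-pattern-corrected value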;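 further: 0% = DMSO wells with peroxide and 100% = DMSO wells without peroxide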
# PP1 inh confirm: confirmation of human PP1 phosphatase inhibitors; hit rate 52% among 1,900; shares compounds with PP1 inh; purified PP1alpha, OMFP substrate fluorescence; inhibition, % at 6.7 µM;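 active means mean PP1 inhibition above a set limit taken from the earlier primary screen, cut at about 15% in these data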
# PP5 counter: PP5 phosphatase inhibition, counter-screen for PP1 inhibitors. shares compounds with PP1 inh. purified PP5c, OMFP fluorescence. inhibition, % at 6.7 µM. hit rate 4% among 1,900;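 active means mean PP5 inhibition over triplicate wells above about 9.5% taken from the earlier PP1 screen, limit read from the data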
# * hit, by the source's call; nt = no result given. Sampled rows, rich in hits. Any-hit rate of the full collection: about 1.9%.
SMILES,PP1 inh,ATG4B inhibitor,PP5 primary,H9c2 protect,PP1 inh confirm,PP5 counter
O=C1COc2ccc(C(=O)COC(=O)/C=C/c3ccc(Br)o3)cc2N1,21.9*,6.2,0.8,-3.7,25.6*,-1.3
NS(=O)(=O)c1ccc(CNC(=O)c2ccc(NS(=O)(=O)c3cccs3)cc2)cc1,nt,-4.3,nt,3.9,nt,nt
N#C/C(=C\c1cc2ccccc2nc1N1CCCCC1)C(N)=O,3.6,3.1,3.0,-2.5,nt,nt
CCc1ccc2nc(N3C(=O)C(O)=C(C(=O)c4ccco4)C3c3cccs3)sc2c1 (centres undefined),28.7*,1.6,4.2,-3.0,24.2*,1.0
O=c1[nH]c(CSc2nc3ccccc3s2)nc2ccccc12,-2.9,-4.2,2.7,1.2,nt,nt
CCN(CC)CCn1nc2c3c(cccc3c1=O)-c1ccccc1-2,-4.8,0.5,2.7,26.4,nt,nt
O=C(NCC1CCCCC1)c1ccc(=O)[nH]c1,0.2,5.6,-0.2,0.1,nt,nt
COc1ccc(O)c(/C=N/Nc2nc(Nc3ccccc3)nc(-n3nc(C)cc3C)n2)c1,21.3*,-9.3,5.0,42.5,25.2*,5.0
O=C(CSc1nc(-c2ccccc2F)nc2nc[nH]c12)Nc1c(Cl)cc(Cl)cc1Cl,-3.1,nt,-2.6,nt,nt,nt
COc1ccc(NC(=O)c2cc(-c3ccco3)nc3ccccc23)cc1S(=O)(=O)N1CCOCC1,44.7*,-7.1,1.8,21.9,8.7,-4.4
c1ccc(CCNc2nc(-c3ccccn3)cs2)cc1,35.0*,-0.1,4.2,-4.0,44.1*,5.1
O=C(O)c1cc(-c2ccc(Cl)cc2)n(-c2ccc(F)cc2)n1,46.9*,15.9,0.3,3.8,37.2*,-2.5
CC(=O)NCCC(=O)NCc1ccc(F)cc1,19.1*,-0.9,-0.5,-6.2,-5.7,-6.6
CCOC(=O)C1(CCc2ccccc2)CCN(C(=O)c2ccoc2)CC1,-2.1,8.4,2.3,2.6,nt,nt
CN(C)CC1CCC/C(=C/c2ccc(Cl)cc2)C1=O (centres undefined),nt,0.4,nt,-16.5,nt,nt
C#CCn1cc(/C=N/Nc2nc3ccccc3[nH]2)c2ccccc21,21.7*,-18.2,6.8,-20.8,23.8*,1.9
COc1cc(NC(=O)CCc2c(C)nc3nc(C)nn3c2C)cc(OC)c1,-1.1,-7.5,-2.2,10.0,nt,nt
Cc1ccc(C(=O)NCCC(=O)NCc2ccco2)cc1,-9.6,-3.4,-6.0,11.4,nt,nt
Cc1ccc(C(=O)NNC(=O)/C=C\C(=O)O)cc1,-2.2,-4.1,-2.0,1.8,nt,nt
CC(C)(C)OC(=O)N[C@@H](CCCCNC(=O)OCc1ccccc1)c1nnc([C@H](CCCCNC(=O)OCc2ccccc2)NC(=O)OC(C)(C)C)o1,23.3*,-2.1,4.5,1.5,12.8,2.5
Cc1nc(S/C(=C/c2ccc(-c3ccc(C(=O)O)cc3)o2)C(=O)O)n[nH]1,1.9,-5.8,-0.9,6.6,nt,nt
CCOc1ccc(NC(=O)CN(C)C(=O)c2n[nH]c(=O)c3ccccc23)cc1OCC,nt,12.4,nt,7.7,nt,nt
Cc1ccc(-c2cc(=O)c3cc(F)ccc3[nH]2)cc1,1.6,1.1,0.9,10.7,nt,nt
Cc1cc(C)c(C(=O)OCc2csc(CC(=O)Nc3ccccc3C)n2)c(C)c1,20.5*,4.8,4.2,-4.0,0.9,-0.1
Cc1cc(OCC(=O)Nc2cnn(CCCC(=O)O)c2)ccc1Cl,-1.3,2.7,1.9,-1.0,nt,nt
SMILES,PP1 inh,ATG4B inhibitor,PP5 primary,H9c2 protect,PP1 inh confirm,PP5 counter
CCN(C(=O)COC(=O)CSc1ccc(C(N)=O)cc1[N+](=O)[O-])C1CCCCC1,-0.2,0.7,1.7,-7.1,nt,nt
CCOc1cc(C2Nc3cccc4cccc(c34)N2)ccc1O,24.2*,-26.7,4.1,4.6,1.9,8.4
Cc1cccc(NC(=O)CN2C(=O)N/C(=C/c3ccc(C)s3)C2=O)c1,20.6*,7.6,0.7,-3.0,6.1,-5.7
C#CCOCCOCCOCCNc1nc(N2CCN(C(=O)[C@H]([C@@H](C)CC)n3cc([C@@H](N)Cc4ccc(O)cc4)nn3)CC2)nc(N2CCN(C(=O)[C@H](Cc3cc4ccccc4[nH]3)n3cc([C@@H](N)CC(C)C)nn3)CC2)n1,28.2*,-4.7,0.3,2.0,-13.0,-3.7
COC(=O)CCC(=O)OC1(C)C(=O)C=C2C=C(C3CC3)N(Cc3ccccc3)C=C2C1=O (centres undefined),4.8,-4.6,6.0,-0.4,nt,nt
CCc1cccc(OCCn2nc(C(=O)O)c3ccccc3c2=O)c1,8.4,-7.5,-1.5,44.2,nt,nt
CC(NC=O)c1nc2ccccc2n1CCc1ccccc1 (centres undefined),-1.7,2.6,-1.9,8.8,nt,nt
Cc1cc(C)c2cccc(N)c2n1,2.8,7.2,-0.7,-2.7,nt,nt
Cc1[nH]c2ccccc2c1C(=O)C(C)OC(=O)C1CCC1 (centres undefined),28.4*,3.4,4.7,-1.5,0.0,-1.4
Cc1ccc(C2=NN(C(=O)CCC(=O)O)C(c3cn(-c4ccccc4)nc3-c3ccc(C)cc3)C2)cc1 (centres undefined),19.9*,8.5,8.3,-8.1,22.6*,2.3
S=C(NCCCCNC(=S)NCc1ccccc1)NCc1ccccc1,0.5,3.7,1.6,-5.3,nt,nt
O=C1C(Cc2ccccc2)Nc2ncnc(N3CCc4ccccc4C3)c2N1Cc1ccc(Cl)cc1 (centres undefined),24.4*,4.6,3.7,6.8,20.1*,5.7
Cc1c(Cl)cccc1NC(=O)CNC(=O)CCCc1nc2ccccc2c(=O)[nH]1,nt,-6.5,nt,34.5,nt,nt
O=C1/C(=C/C=C/c2ccco2)SC(=S)N1c1ccc(O)cc1,38.3*,29.8,-0.9,-1.1,6.3,-2.0
COc1ccc(C2CC(c3ccc(OC)cc3)n3nc(NC(=O)c4cccs4)nc3N2)cc1 (centres undefined),18.2*,-0.3,0.1,5.6,4.2,-3.9
COc1cc(/C=N/Nc2nc(Nc3ccccc3)nc(-n3nc(C)cc3C)n2)cc(OC)c1OC,24.2*,-58.3,6.2,28.2,34.5*,3.1
CC(C)C(C(=O)O)N1C(=O)/C(=C/C=C/c2ccco2)SC1=S (centres undefined),19.5*,65.3*,0.7,0.2,14.2,-3.1
O=C1CC(=C(c2ccccc2)c2ccccc2)C(=O)N1CCCCN1CCN(c2cccc(Cl)c2)CC1,25.0*,-8.5,4.6,14.1,3.5,-1.9
O=C(O)c1c[nH]c2ccc(S(=O)(=O)N3CCN(c4ccc(F)cc4)CC3)cc2c1=O,43.6*,0.5,0.1,-3.4,32.0*,-3.7
CCc1cccc(C)c1NC(=O)CSc1nc(-c2ccccc2F)nc2nc[nH]c12,23.6*,9.4,-0.6,4.7,16.3*,-4.4
O=C(Cn1ncc2c([nH]c3ccccc32)c1=O)NCCc1ccc(Cl)cc1,18.3*,-11.7,2.9,-5.3,20.8*,0.6
CC(=O)c1ccc(-n2c(=O)[nH]c(=O)c3c(N)c(C(=O)c4ccc(Cl)cc4)sc32)cc1,39.7*,-0.7,-0.7,3.9,28.1*,-3.4
O=C(CCNC(=O)c1ccco1)Nc1ccc(OC(F)F)cc1,-3.9,-1.6,1.4,-2.7,nt,nt

# Screening results: PubChem, several laboratories
